Screens from PubChem.
ALR inh: inhibitors of human ALR sulfhydryl oxidase, primary screen, biochemical, H2O2 detection, HRP-luminol luminescence, single point. FAD-linked sulfhydryl oxidase ALR (Homo sapiens), P55789. actives 3.8% (n = 290,000). inhibition, % (concentration not given with the values). purified ALR, DTT oxidation. AID 485317, 2010;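 active means mean replicate inhibition above about 79%, with every replicate also reaching it, limit read from the data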
IDE cell inh: human IDE inhibitors in live cells, primary screen, fluorescence polarization, HEK cells, FAbetaB substrate; Insulin-degrading enzyme (Homo sapiens), P14735; FAbetaB cleavage; inhibition, % at 5.59 µM; actives 0.41% (n = 320,000); AID 434962, 2010;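 active means percent inhibition above the average of all tested compounds plus 3 SD, set per screening campaign, cut at about 16% in these data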;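 further: IDE supplied by intact live HEK cells; FP after avidin binding of uncleaved biotin substrate so inhibition keeps polarization high; 0% = DMSO wells and 100% = 60 µM reference IDE inhibitor Ii1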
Target sequence (P14735 whole entry, looked up): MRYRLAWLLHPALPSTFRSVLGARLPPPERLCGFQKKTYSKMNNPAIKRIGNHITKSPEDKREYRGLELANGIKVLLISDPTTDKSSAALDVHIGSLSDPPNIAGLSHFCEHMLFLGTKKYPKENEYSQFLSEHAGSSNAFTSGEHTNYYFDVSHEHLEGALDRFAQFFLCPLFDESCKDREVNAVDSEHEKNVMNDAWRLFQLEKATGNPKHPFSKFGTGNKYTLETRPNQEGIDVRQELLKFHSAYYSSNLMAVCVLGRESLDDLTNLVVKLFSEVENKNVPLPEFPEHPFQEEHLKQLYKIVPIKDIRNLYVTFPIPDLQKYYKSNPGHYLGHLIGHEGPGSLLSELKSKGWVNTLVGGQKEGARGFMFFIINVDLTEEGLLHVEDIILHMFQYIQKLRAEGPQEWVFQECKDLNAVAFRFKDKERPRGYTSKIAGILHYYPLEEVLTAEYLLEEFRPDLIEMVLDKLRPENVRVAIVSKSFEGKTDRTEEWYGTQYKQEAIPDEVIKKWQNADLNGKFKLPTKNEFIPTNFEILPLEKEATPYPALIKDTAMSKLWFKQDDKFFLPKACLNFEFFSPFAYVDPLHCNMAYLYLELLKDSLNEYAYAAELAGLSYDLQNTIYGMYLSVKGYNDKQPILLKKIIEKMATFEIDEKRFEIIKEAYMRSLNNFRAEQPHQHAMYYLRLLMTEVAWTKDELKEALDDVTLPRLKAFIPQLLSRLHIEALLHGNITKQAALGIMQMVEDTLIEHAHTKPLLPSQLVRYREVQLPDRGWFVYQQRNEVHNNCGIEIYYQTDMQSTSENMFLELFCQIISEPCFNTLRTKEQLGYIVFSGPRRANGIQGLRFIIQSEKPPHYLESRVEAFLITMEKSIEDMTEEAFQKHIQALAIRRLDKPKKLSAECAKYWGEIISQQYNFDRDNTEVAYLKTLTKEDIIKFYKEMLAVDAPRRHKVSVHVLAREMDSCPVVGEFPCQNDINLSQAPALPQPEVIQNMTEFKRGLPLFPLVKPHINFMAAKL
IDE cell activ: human IDE activators in live cells, primary screen, fluorescence polarization, HEK cells, FAbeta-B substrate | AID 493087, 2011 | activation, % at 5.96 µM | actives 0.073% (n = 340,000) | Insulin-degrading enzyme (Homo sapiens), P14735 | FAbeta-B cleavage; 0% vehicle, 100% cell-free pure enzyme wells;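 active means activation above the mean of all tested compounds plus 3 SD, set per screening campaign, cut at about 17% in these data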
PolyA inh: polyadenylation inhibitors in yeast reporter cells, primary screen, luminescence, S. cerevisiae; S. cerevisiae SKY197-pL101 polyadenylation reporter, beta-gal luminescence; efflux-impaired pdr1/pdr3 knockout yeast; score 100 = 6 SD above DMSO; activity score, % at 12 µM; actives 0.02% (n = 300,000); AID 1875, 2009;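 active means lowest replicate activity score at least 50, where 100 means six control SD above control mean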;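 further: yeast exposed to compound for 9 h at 30 °C; higher score means more reporter readthrough which indicates perturbed polyadenylation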
CaV13 ICDI inh: Primary screen for inhibitors of IQ motif and Ca2+-dependent inactivation inhibitor domain binding in CACNA1D, Förster resonance energy transfer in living cells, …. HEK cells, CFP/YFP FRET ICDI-IQ, plate reader, 10 min; percent FRET-ratio fall versus neutral wells. actives 0.098% (n = 340,000). inhibition, % at 12.3 µM;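 active means mean replicate inhibition of at least 30% and at least 1% of replicates passing that level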;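 further: 0% = median of the neutral control wells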
PfM18AAP inh-1: PfM18AAP inhibitors, malaria aminopeptidase, primary screen, biochemical, QFRET, recombinant enzyme; inhibition, % at 7.35 µM; M18 aspartyl aminopeptidase (Plasmodium falciparum 3D7); H-Glu-NHMec fluorogenic cleavage; AID 1822, 2009; actives 1.2% (n = 290,000);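 active means inhibition above the campaign mean inhibition over all tested compounds plus 3 SD, cut at about 28% in these data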;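 further: 0% = plate median of test compound wells and 100% = 2 mM ZnCl2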
PfM18AAP inh-2: PfM18AAP inhibitors, malaria aminopeptidase, confirmation, biochemical, QFRET, recombinant enzyme, triplicate. shares compounds with PfM18AAP inh-1. H-Glu-NHMec fluorogenic cleavage. inhibition, % at 7.35 µM. actives 28% (n = 2,400). AID 2170, 2009;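 active means mean inhibition over replicate wells above the hit cutoff set for the earlier primary screen, cut at about 29% in these data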;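 further: 0% = median of test compound wells and 100% = 2 mM ZnCl2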
CTSL1 counter: cathepsin L1 inhibitors, retest, confirmation, counter-screen for PFM18AAP inhibitor project, biochemical, QFRET, triplicate | 2,400 tested, under 10 active | inhibition, % at 5.96 µM | AID 2178, 2009 | purified cathepsin L1, Z-Leu-Arg-MCA fluorescence | shares compounds with PfM18AAP inh-1;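 active means average inhibition across replicates above the hit cutoff set in the earlier primary screen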;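 further: 0% = median of test compound wells and 100% = Z-Phe-Ala-diazomethylketone 1 µM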
* hit, by the source's call; ? = inconclusive; · = no result given. In the library only some 4.1% were active in any assay of this set; here they are far more common.

SMILES | ALR inh | IDE cell inh | IDE cell activ | PolyA inh | CaV13 ICDI inh | PfM18AAP inh-1 | PfM18AAP inh-2 | CTSL1 counter
O=C(Nc1ncn[nH]1)C(F)(F)C(F)F | -3.9 | -2.8 | 3.4 | -6.7 | · | 31.9* | 8.2 | -7.7
O=C(COC(=O)c1ccc(O)cc1O)Nc1nnc(-c2ccccc2)o1 | 3.5 | 0.4 | 1.6 | 7.6 | -7.4 | · | · | ·
Cc1cc(C)c2cc(CN(Cc3ccco3)C(=O)NCc3ccccc3)c(=O)[nH]c2c1 | -5.7 | 0.8 | 1.7 | -0.6 | · | 35.0* | -18.9 | -1.9
Cc1ccc(CNC(=O)CN(C)S(=O)(=O)c2cccc3nsnc23)cc1 | -4.6 | 0.9 | 1.4 | -15.8 | -1.1 | 5.2 | · | ·
Cc1ccc(OCC(=O)Nn2cnnc2)c(Br)c1 | -4.2 | 7.9 | 0.9 | 19.6 | -7.4 | 66.2* | 56.6* | 4.5
CC1CCCN(C(c2ccccc2)c2sc3ncnn3c2O)C1 (stereo not drawn) | ? | -1.2 | 1.6 | 20.4 | 4.1 | 54.8* | -28.2 | 1.2
O=C(Cc1ccc(F)cc1)Nc1ccccc1N1CCCC1 | 88.6* | 9.3 | -1.4 | 5.7 | · | 32.5* | -30.2 | -4.8
COc1ccc(C2=Nc3ccccc3OC2)cc1 | 9.7 | 5.0 | 0.9 | -15.3 | -5.1 | 39.1* | -26.0 | -1.3
CC(=O)Nc1ccc(OCCCNC(=O)c2c(-c3ccccc3)noc2C)cc1 | -4.6 | -6.7 | 6.2 | 16.2 | -4.9 | 1.0 | · | ·
Cc1c(Cl)cccc1N1C(=O)CC(N(O)c2ccccc2)C1=O (stereo not drawn) | 52.1 | 7.5 | -5.5 | 2.7 | -8.5 | 33.4* | -7.9 | -0.1
O=C(NNc1ccc(Cl)cc1)c1sccc1Cl | · | 2.5 | 2.6 | -31.9 | -15.5 | 23.4 | · | ·
O=[N+]([O-])c1ccc(N/N=C/c2c[nH]c3ccccc23)cc1 | -4.9 | 4.0 | 3.4 | -15.6 | -11.9 | 37.0* | -52.5 | 4.2
COCCCNC(=S)NNC(=S)Nc1ccc(F)cc1F | 10.3 | -2.4 | -3.5 | -1.4 | -8.8 | 32.4* | -18.6 | 3.1
COCc1[nH]nc2c1C(c1cc(OC)c(O)c(OC)c1)C(C#N)=C(N)O2 (stereo not drawn) | 10.6 | 9.3 | -7.8 | 7.7 | -4.1 | 37.6* | -4.3 | 4.7
Cc1ccc(N/C=C(\C2OC(=O)c3ccccc32)[N+](=O)[O-])c(C)c1 (stereo not drawn) | -0.4 | -0.2 | · | -18.3 | 15.3 | 50.5* | -36.4 | 4.7
c1ccc(COc2ccc3nocc3c2)cc1 | · | -6.9 | -0.8 | 3.5 | -5.3 | · | · | ·
CNc1ccc(Br)cc(C(=O)/C=C/c2ccc(OC)cc2)c1=O | 54.5 | 3.4 | -3.2 | -29.8 | -8.1 | 18.9 | · | ·
NC(=O)c1ccc(N2CCN(c3ccc(O)cc3)CC2)c([N+](=O)[O-])c1 | 99.3* | 5.0 | 0.4 | 16.1 | -5.3 | 49.6* | 5.8 | 2.1
CC1(C)Cc2c(sc3nc(=S)[nH]c(N)c23)CO1 | -11.8 | 7.6 | · | 0.0 | · | 32.5* | -11.0 | 5.1
CCC(=O)N(C)CCc1cc2c(c(OC)c1/C=N/NC(=O)[C@H]1C[C@@H]1c1ccccc1)OCO2 | · | 1.4 | -7.2 | 1.3 | -4.5 | -16.0 | · | ·
CCOC(=O)C1(CCOc2ccccc2)CCN(Cc2ccc(OCC)c(CO)c2)CC1 | · | 5.8 | 1.3 | -2.7 | -1.4 | -3.3 | · | ·
CCOC(=O)c1ccc(N2CSC3=C(C#N)C(c4cccs4)CC(=O)N3C2)cc1 (stereo not drawn) | 15.1 | 4.2 | -4.1 | 21.6 | -3.5 | 31.9* | -8.0 | 5.7
COCCNc1nc(NCc2ccc(C(C)C)cc2)c2sccc2n1 | · | · | · | · | -4.5 | · | · | ·
COc1ccccc1N1CCN(C(=O)C(C)CS(=O)(=O)c2ccc3c(c2)NC(=O)CS3)CC1 (stereo not drawn) | 37.6 | 2.6 | -0.1 | -2.4 | -2.4 | -2.9 | · | ·
O=[N+]([O-])c1ccc(N2CCN(CCOCCO)CC2)c([N+](=O)[O-])c1 | -3.6 | -5.6 | 4.8 | -2.9 | -6.3 | 3.6 | · | ·
SMILES | ALR inh | IDE cell inh | IDE cell activ | PolyA inh | CaV13 ICDI inh | PfM18AAP inh-1 | PfM18AAP inh-2 | CTSL1 counter
Cc1cc(/C=N/NC(=O)CC#N)c(C)n1-c1ccc([N+](=O)[O-])cc1 | 9.8 | -2.4 | -2.0 | 24.0 | -2.5 | 34.2* | -49.8 | -6.5
S=c1[nH]nc(C2CCCCC2)n1/N=C/c1ccccc1 | -1.7 | 4.0 | -8.5 | 0.9 | -4.6 | 11.8 | · | ·
S=C(NCc1ccc(Cl)cc1)Nc1ccc(Cl)cc1Cl | · | 0.8 | 6.0 | 9.5 | -3.0 | 3.5 | · | ·
N#Cc1c(N2C(=O)Nc3ccccc3N2O)sc2c1CCCCCC2 | 68.8 | -1.1 | -5.5 | 10.4 | -4.7 | 34.9* | -40.9 | 8.1
CC(/C=N/n1cnnc1)=C\c1ccco1 | · | 10.4 | 10.7 | -7.5 | -5.6 | 55.1* | -7.4 | 1.7
COc1ccc(N2CCN(CCNC(=O)C3CCN(S(=O)(=O)c4cccs4)CC3)CC2)cc1 | 11.6 | -5.9 | 7.2 | 11.6 | -7.4 | 2.1 | · | ·
Cc1ccc(NC(=O)CSc2ccc(-c3ccccn3)nn2)cc1F | -9.3 | -1.3 | -1.7 | -15.9 | -4.8 | 11.3 | · | ·
COc1ccc(/C=C2\SC(=S)N(N3C(=O)CCC3=O)C2=O)cc1O | 30.8 | 2.6 | -1.2 | -9.7 | -14.0 | 31.9* | -40.9 | 3.9
Cc1snc(SCC(=O)c2ccc([N+](=O)[O-])cc2)c1C#N | · | · | -17.9 | · | -4.4 | 44.6* | -22.0 | 5.5
Cc1sc(/N=C/c2c(O)ccc3ccccc23)c(C#N)c1C | -11.0 | -1.1 | · | -13.3 | · | 9.9 | · | ·
COc1ccc(OCC(=O)Nc2ccc3c(c2)nc2n3CCSC2)cc1 | 4.4 | 6.5 | 1.1 | 20.5 | -3.4 | 7.3 | · | ·
CCNc1nc(NCC)nc(N/N=C/c2ccc(O)c(O)c2)n1 | 98.7* | -3.1 | 4.8 | 22.4 | 2.0 | 46.8* | 33.0* | -0.1
CCOC(=O)C1=C(COC(=O)C(CC)Oc2ccccc2)NC(=O)NC1C (stereo not drawn) | -1.1 | 2.2 | 3.0 | -0.1 | -14.8 | · | · | ·
CCOC(=O)CNC(=S)n1ncnc1N | 2.2 | 2.8 | 0.8 | -6.4 | -3.8 | 57.8* | -13.6 | 1.7
CCOc1ccc(NC(=S)NNC(=S)Nc2cccc(C(F)(F)F)c2)cc1 | -8.3 | 5.1 | 5.6 | 14.3 | 2.5 | 15.1 | · | ·
N#C/C(=C/c1cc(Cl)c(O)c(Cl)c1)C(=O)N1CCCCC1 | 36.6 | 4.7 | 1.7 | -11.9 | 11.7 | 4.9 | · | ·
Cc1cn(-c2ccccc2)c(C)c1/C=N\Nc1nc(N2CCOCC2)nc(N2CCOCC2)n1 | -3.5 | 3.4 | 5.0 | 0.7 | -17.4 | 3.1 | · | ·
